14-3-3 PPI: modulators of 14-3-3 gamma protein binding, primary screen, biochemical, fluorescence polarization; 14-3-3 protein gamma (Homo sapiens), P61981; FP, 14-3-3gamma / TMR-pS259-Raf peptide binding; inhibition, % at 40 µM; 0.19% of 160,000 active; in the data active = inhibition above about 30%
Target sequence (P61981 whole entry, looked up): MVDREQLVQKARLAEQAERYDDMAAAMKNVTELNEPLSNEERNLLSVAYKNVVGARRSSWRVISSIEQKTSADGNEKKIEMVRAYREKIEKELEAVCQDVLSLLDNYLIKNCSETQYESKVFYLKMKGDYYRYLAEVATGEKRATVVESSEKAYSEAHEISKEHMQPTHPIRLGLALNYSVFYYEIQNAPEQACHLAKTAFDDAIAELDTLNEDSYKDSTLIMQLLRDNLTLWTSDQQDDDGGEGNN
Hits are given with their value; – = inactive; ! = a repeat was not active. The full list was thinned out, with hits kept by preference.

SMILES | 14-3-3 PPI
NC(=O)CN1CCOCCOCCN(CC(N)=O)CCOCC1 | –
CCOC(=O)C1=C(C(C)=O)C(c2cccnc2)C(C#N)=C(N)O1 (stereo unspecified) | 32
O=C1c2cccc3c(NCCO)ccc(c23)C(=O)N1CCO | –
CCc1ccc(NC(=O)c2oc(=O)c3ccccc3c2-c2ccc(C)cc2)cc1 | –
CCc1ccc(C2Nc3ccccc3-c3nnc(SC)nc3O2)cc1 (stereo unspecified) | 149
CCc1ccc(CNC(=O)CN2C(=O)C(CC)Sc3ccccc32)cc1 (stereo unspecified) | –
O=c1[nH]c2c(s1)C1c3c(ccc4ccccc34)OCC1CS2 (stereo unspecified) | –
CCOC(=O)C1=C(C)NC(=S)NC1c1ccc(N(C)C)cc1 (stereo unspecified) | –
COc1ccc(OC)c(C2SCCN2C(=O)c2cc3cc(Br)ccc3oc2=O)c1 (stereo unspecified) | –
CCOC(=O)C1C(c2ccccc2)NC(=O)NC1(O)C(F)(F)F (stereo unspecified) | –
C=CCOc1cccc(C2Nc3ccccc3-c3nnc(SC)nc3O2)c1 (stereo unspecified) | 134.5
CC(=O)C12c3ccccc3C(c3ccccc31)C1C(=O)N(c3ccc(Cl)cc3[N+](=O)[O-])C(=O)C12 (stereo unspecified) | –
O=C(COC(=O)C(Cc1ccccc1)N1C(=O)c2ccccc2C1=O)c1ccc(Cl)cc1 (stereo unspecified) | –
O=C1c2ccc(Br)cc2C(=O)N1C1c2ccccc2Oc2ccccc21 | –
Fc1cccc(C2C=C(c3cccs3)Nc3nnnn32)c1 (stereo unspecified) | 63
Cc1nc(Cl)c(C#N)c(C)c1[N+](=O)[O-] | –
COc1ccc(-c2oc(NC(=O)C(F)(F)F)c(C#N)c2-c2ccc(OC)cc2)cc1 | –
CCSc1nnc2c(n1)OC(c1ccc(OC3CCCC3)cc1)Nc1ccccc1-2 (stereo unspecified) | –
O=C1c2ccccc2-c2ncnc3cccc1c23 | –
CSc1nnc2c(n1)OC(C1CC=C(C)CC1C)Nc1ccc(Br)cc1-2 (stereo unspecified) | –
C=CCC1C=CCC(CC=C)N1CCO (stereo unspecified) | 105.5
Cc1ccc(C)c(Cn2c(CCNC(=O)c3ccc(F)cc3)nc3ccccc32)c1 | –
CS(=O)(=O)Nc1cccc(C2=NN(C(=O)c3cccs3)C(c3ccco3)C2)c1 (stereo unspecified) | –
CCOc1cccc(C2CC(c3cccc(Br)c3)=NC(C(C)C)N2)c1O (stereo unspecified) | –
COc1ccccc1N=c1oc2c(C)ncc(CO)c2cc1C(N)=O | –
SMILES | 14-3-3 PPI
Cc1ccccc1CS(=O)(=O)Cc1ccc(C(=O)NCc2ccco2)o1 | –
COc1cccc2c3c(c(C)nc12)CC(C)S3 (stereo unspecified) | –
CC(=O)Oc1ccc(OC(C)=O)c2c1C(=O)c1ccccc1C2=O | 69.1
O=C(CN1CCOCC1)Oc1cccc2cccnc12 | –
CCN1/C(=C/c2ccc3ccccc3[n+]2CC)Sc2ccc(C)cc21 | –
CCOC(=O)C1=C(C)NC(C)=C(C(=O)OCC)C1c1ccc(-c2ccccc2Cl)o1 | –
COCCOC(=O)C1=C(C)NC(=O)NC1c1c(OC)ncnc1OC (stereo unspecified) | –
O=C(NCc1ccco1)c1nn2c(c1Cl)NC(c1ccc(F)cc1)CC2C(F)(F)F (stereo unspecified) | –
COCCCNC(=O)c1ccc2c(=O)n(Cc3ccco3)c(=S)[nH]c2c1 | –
COc1ccccc1NC(=O)c1cc2ccccc2c(C=Nc2ccc(NC(C)=O)cc2)c1O | 73
CCCSc1nnc2c(n1)OC(c1cc(OC)c(O)c(OC)c1)Nc1ccccc1-2 (stereo unspecified) | –
COC(=O)C1(C(F)(F)F)N=C2C=CC(Br)=CN2C(c2ccc(F)cc2)=N1 (stereo unspecified) | –
C1COCCOCCN(CCOCCOCCN2CCOCCOCCOCCOCC2)CCOCCO1 | –
CCSC1(SCC)N=C(N)C2(C#N)C(c3ccccc3)NC(C)=C(C)C12C#N (stereo unspecified) | –
Cc1cccc(CCN=c2c([N+](=O)[O-])nn(-c3ccccc3)n2O)c1 | –
Cc1cc(=O)oc(C)c1C(=O)NCc1ccccn1 | 45!
CSc1nnc2c(n1)OC(c1ccncc1)Nc1ccccc1-2 (stereo unspecified) | –
C=CCc1cccc(C=Nc2cc(Br)ccc2O)c1O | 43
O=C1c2cccc3c(N4CCCC4)ccc(c23)C(=O)N1c1ccccc1 | –
CCN1C(=O)c2cccc3c(S(=O)(=O)N4CCCC4)ccc1c23 | –
CCOC(=O)c1c(N2C(=N)SCC2=O)sc2c1CCC(C(C)(C)C)C2 (stereo unspecified) | –
C=CCC1C(C)=NN(C(=O)c2ccc(Cl)cc2)C1(C)O (stereo unspecified) | –
O=C(COc1ccc([N+](=O)[O-])cc1)Nc1cccnc1 | 31
